# High-throughput results as filed in PubChem.
# MEX-5 binding – MEX-5 zinc finger RNA-binding disruptors – biochemical, C. elegans, fluorescence polarization, MLPCN library, primary screen; MEX-5/FITC-TCR2 RNA binding; hits give low values; activity score (negative = inhibition of binding), % at 10 µM; Zinc finger protein mex-5 (Caenorhabditis elegans), Q9XUB2; 0.38% of 300,000 active; AID 1832, 2009;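 active = inhibition past about -25% in most replicates, and total fluorescence under double the plate's negative control median, limit read from the data; inconclusive = replicates evenly split on the limit, or fluorescence at least double controls; inactive = too little inhibition in most replicates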;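 also: 0% = DMSO and -100% = 5 µM competing unlabeled TCR2 RNA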
# EBV gp42 inh – Epstein-Barr virus gp42 inhibitors, primary screen, biochemical, uHTS, fluorescence polarization; Glycoprotein 42 (Epstein-Barr virus (strain AG876)), Q1HVG2; Fluorescence polarization binding assay, mP read-out; inhibition, % (tested at 21.74 µM); 0.42% of 220,000 active; AID 1085, 2008; in the data active = inhibition above about 50%
# Bcl-xL primary – inhibitors of human Bcl-xL, primary screen, biochemical, fluorescence polarization, HTS. GST-Bcl-xL / FITC-Bim BH3 peptide fluorescence polarization. inhibition, % at 10.9 µM. 0.7% of 320,000 active. AID 2129, 2009;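 active = inhibition above the mean of all tested compounds plus 3 SD, cutoff set per campaign, cut at about 30% in these data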;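 also: 0% = DMSO wells and 100% = unlabeled Bim-BH3 peptide competitor; inhibitors lower millipolarization by displacing the labeled peptide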
# GLD-1 RNA inh – GLD-1/TGE RNA complex disruptors, primary screen, biochemical, fluorescence polarization | purified GLD-1 + fluorescein TGE RNA | inhibition, % at 5.96 µM | 0.44% of 320,000 active | AID 2280, 2010;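 active = percent inhibition above a per-plate cutoff, the plate mean of test compounds plus 3 SD, cut at about 30% in these data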;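 also: 0% = DMSO wells with GLD-1 and probe and 100% = wells lacking GLD-1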
# Target sequence (Q17339 whole entry, looked up): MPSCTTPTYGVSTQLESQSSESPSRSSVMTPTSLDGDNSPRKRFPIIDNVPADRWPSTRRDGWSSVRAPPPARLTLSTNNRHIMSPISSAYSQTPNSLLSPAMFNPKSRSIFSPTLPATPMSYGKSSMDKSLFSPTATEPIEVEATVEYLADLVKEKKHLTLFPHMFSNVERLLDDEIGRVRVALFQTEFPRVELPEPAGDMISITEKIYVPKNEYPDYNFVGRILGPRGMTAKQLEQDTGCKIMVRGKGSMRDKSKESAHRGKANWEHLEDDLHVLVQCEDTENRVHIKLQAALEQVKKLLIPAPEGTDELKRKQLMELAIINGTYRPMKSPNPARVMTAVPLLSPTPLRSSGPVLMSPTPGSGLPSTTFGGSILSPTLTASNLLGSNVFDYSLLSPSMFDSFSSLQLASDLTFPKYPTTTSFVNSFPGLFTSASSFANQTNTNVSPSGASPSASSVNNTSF
# MCL1-BIM inh – inhibitors of MCL1 binding to BIM-BH3, primary screen, biochemical, fluorescence polarization. Induced myeloid leukemia cell differentiation protein Mcl-1 (Homo sapiens), Q07820. GST-MCL1 / FITC-Bim-BH3 fluorescence polarization. inhibition, % at 10.9 µM. 0.68% of 320,000 active. AID 2057, 2009;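 active = inhibition above the mean inhibition of all tested compounds plus 3 SD, set per campaign, cut at about 40% in these data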;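 also: 0% = DMSO wells and 100% = unlabeled Bim-BH3 peptide control; higher means more loss of mP so more displacement of Bim peptide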
# Starred values were filed as active, the others as inactive; ? = inconclusive; . = not tested or not shown. In the library only some 1.3% were active in any assay of this set; here they are far more common.
SMILES,MEX-5 binding,EBV gp42 inh,Bcl-xL primary,GLD-1 RNA inh,MCL1-BIM inh
Cc1ccc(S(=O)(=O)NC(C(=O)Oc2ccc3c(C(F)(F)F)cc(=O)oc3c2)c2ccccc2)cc1 (centres undefined),-8,19,45*,47*,42*
CC(C)(C)OC(=O)NCCCCC1=CC2=CC(=O)C(C)(O)C(=O)C2=CO1 (centres undefined),-9,.,10,13,20
CCOc1ccc(-c2c(C)sc3nc[nH]c(=O)c23)cc1,2,.,2,4,3
CCCCC1=CC2=CC(=O)C(C)(OC(=O)c3cnc4ccccc4n3)C(=O)C2=CO1 (centres undefined),?,23,64*,97*,96*
N#CC1(NC(=O)COC(=O)/C=C/c2ccc3ccccc3n2)CCCCC1,0,.,32*,0,-13
CCC(C)[C@H](NC(=O)N1CCC(C)CC1)C(=O)OC (some centres undefined),1,-14,6,1,2
CC1(C)Cc2cccc(OCC(=O)NCCc3ccccc3)c2O1,1,.,3,-5,2
O=c1ccc2[n+]([O-])c3ccc(O)cc3oc-2c1,-81*,110*,.,.,.
COc1ccc(-c2ccc(/C=N/N3C(=O)C4C5C=CC(C6CC56)C4C3=O)o2)c([N+](=O)[O-])c1 (centres undefined),2,5,31*,20,39
Cc1ncc(CO)c(/C=N/NC(=O)c2cc(O)c(O)c(O)c2)c1O,-39*,-19,.,.,.
Cn1cccc1/C=N/NC(=O)Cc1cccc2ccccc12,2,1,0,0,-14
COC(=O)c1ccc(C)c(NC(=O)CCSc2ccc(Cl)cc2)c1,-2,99*,0,8,-6
Nc1c(S(=O)(=O)O)cc(NC(=O)c2ccccc2)c2c1C(=O)c1ccccc1C2=O,-1,.,72*,68*,109*
COc1ccc(C(=O)c2sc3nc(-c4ccccc4)ccc3c2N)cc1,-3,3,52*,-43,40*
Oc1c(Br)cc(/C=N/n2c(-c3ccccc3)n[nH]c2=S)c(Br)c1O,-52*,.,60*,8,108*
COc1ccc(NC(=O)CN2CCC(NC(=O)C3CCCCC3)CC2)c([N+](=O)[O-])c1,-92*,-8,3,-1,3
CC(=O)NC12CC3CC(C1)CC(C(=O)OCC(=O)Nc1ncc(Cl)c(C)c1Cl)(C3)C2,-4,1,37*,14,36
CCOC(=O)c1ccc(N2C(=O)C3C(C2=O)C(C(=O)c2ccc(Cl)cc2)N2CCCC32)cc1 (centres undefined),-6,94*,58*,21,36
O=C1NC(=S)S/C1=C1\Sc2ccccc2N1CCCS(=O)(=O)O,-1,-15,29,1,38
COc1ccc(CNC(=O)C2CCCN2S(=O)(=O)c2ccc(F)cc2)cc1 (centres undefined),1,-19,3,4,1
Cc1cc(C(=O)NCc2ccccc2F)c2ccccc2n1,-2,.,2,2,-4
CCN1/C(=C/c2ccc3cccc(C)c3[n+]2CC)Sc2ccccc21,?,-77,-22,47*,-37
O=C(NNC(=O)C1CCN(C(=O)Nc2ccccc2)CC1)c1ccc([N+](=O)[O-])cc1,.,.,3,4,4
CN(Cc1ccon1)C(=O)CC1C(=O)NCCN1Cc1ccc(Cl)c(F)c1 (centres undefined),-4,.,36*,25,35
O=c1c2c(ncn2C2CCCC2)n(Cc2ccccc2)c(=O)n1CCOc1ccccc1,1,-17,-1,1,4
SMILES,MEX-5 binding,EBV gp42 inh,Bcl-xL primary,GLD-1 RNA inh,MCL1-BIM inh
CC1CCCC(C)N1C(=O)CSc1nnnn1-c1cccc2c1CCCC2 (centres undefined),-4,-10,1,55*,-1
Clc1ccccc1/C=C/C=N/Nc1nc(N2CCOCC2)nc(N2CCOCC2)n1,1,-13,4,0,4
CCn1c2ccccc2c2cc(NC(=O)c3ccc(=O)oc3)ccc21,-8,127*,4,-67,-11
CCOC(=O)C(C)On1c(-c2ccccc2)nc2ccc([N+](=O)[O-])cc21 (centres undefined),0,-6,5,8,2
Cc1[nH][nH]c(=O)c1C(c1cc([N+](=O)[O-])ccc1O)c1c(C)[nH][nH]c1=O,-27*,-11,11,-1,-1
CNCCCOc1cccc(OC(C)C)c1,-2,-21,-1,-3,-3
N#Cc1ccsc1NC(=O)CSc1nncs1,.,.,.,71*,.
C[n+]1c(/C=C/c2ccc(O)cc2)ccc2ccccc21,20,.,-20,-180,-35
COc1cc(/C=C/C(=O)O)cc2c1OCCO2,-5,-11,2,4,-3
COc1ccc(/C=N/NC(=O)c2ccccc2F)cc1CN1CCN(c2ccc(F)cc2)CC1,.,-14,1,1,1
O=c1cc(-c2ccc(O)c(O)c2)oc2cc(O)cc(O)c12,-33*,8,13,5,38
Cc1cccc(N=C2NC(=O)/C(=C3/C(=O)N(C)c4ccccc43)S2)c1C,0,-8,50*,10,35
COc1cc(CCCN2C(=S)NC[C@@H]2c2ccccc2)cc(OC)c1OC,-1,-9,-1,2,9
O=C(NNC(=O)c1cc(Cl)ccc1[N+](=O)[O-])c1csc(N2CCOCC2)n1,-31*,.,2,6,0
COc1cc(/C=C2/NC(=O)N(Cc3ccccc3F)C2=O)cc(OC)c1O,-10,35,10,66*,14
O=C(N/N=C\c1cc(Br)c(Br)o1)c1cncc(Br)c1,2,-8,6,6,6
CCOC(=O)N1CCN(Cc2nc3cc(NC(=O)c4cccs4)ccc3n2CC)CC1,0,.,-4,2,-2
CCN(C(=O)[C@@H]1CCCN1C(=O)c1cccs1)c1nc2cc(Cl)ccc2s1,0,-12,2,6,-4
CCC(CO)N=C1CC(C)(C)CC(=O)/C1=C(/O)CCCN1C(=O)c2ccccc2C1=O (centres undefined),1,-17,5,4,7
O=[N+]([O-])c1ccc(Nc2ccccc2O)c2nonc12,-36*,.,.,.,.
O=C(Nc1ccc(Br)cn1)c1cccc2ccccc12,-1,.,8,-3,10
Cc1ccc(C(=O)OCC(=O)N2CCCCCC2)c(O)c1,.,.,0,5,1
O=C(NCc1ccccc1)c1ccc(NC(=O)C2CCCO2)cc1 (centres undefined),-1,.,3,2,2
Fc1ccccc1N1CCN(c2nc3ccccc3n3nnnc23)CC1,3,31,36*,23,52*
CCCC(C)C(=O)Nc1ccc(Cl)cn1 (centres undefined),-1,-16,162*,8,3
COc1cccc2cc(C(=O)NCCN3CCOCC3)c(=O)oc12,0,.,-1,0,0
